Reference: PubChem BioAssay (EPA / NIEHS)
Inconclusive results are not listed. Calls of active or inactive are those of the source. How the source made its calls: active means hit-call score of the fitted dose curve at least 0.9, where 1 is the maximum; inconclusive means response in the unintended direction; inactive means score below 0.9.

These molecules were tested against Estrogen receptor (Homo sapiens) (UniProt P03372) (assay: OT_ER_ERaERa_1440: Odyssey Thera (OT) 24-hour HEK293T Protein-Complementation Assay for Estrogen Receptor-alpha/-alpha Homodimer (AID 2283349);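 further: hits raise fluorescence above DMSO for agonists and antagonists alike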).
In short: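 Stably transfected HEK293T; ERα LBD homodimer PCA. 24 h dosing, fluorescence intensity read, gain-of-signal vs DMSO.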

Sequence of Estrogen receptor (Homo sapiens) (P03372 whole entry, looked up, the tested form may be a part): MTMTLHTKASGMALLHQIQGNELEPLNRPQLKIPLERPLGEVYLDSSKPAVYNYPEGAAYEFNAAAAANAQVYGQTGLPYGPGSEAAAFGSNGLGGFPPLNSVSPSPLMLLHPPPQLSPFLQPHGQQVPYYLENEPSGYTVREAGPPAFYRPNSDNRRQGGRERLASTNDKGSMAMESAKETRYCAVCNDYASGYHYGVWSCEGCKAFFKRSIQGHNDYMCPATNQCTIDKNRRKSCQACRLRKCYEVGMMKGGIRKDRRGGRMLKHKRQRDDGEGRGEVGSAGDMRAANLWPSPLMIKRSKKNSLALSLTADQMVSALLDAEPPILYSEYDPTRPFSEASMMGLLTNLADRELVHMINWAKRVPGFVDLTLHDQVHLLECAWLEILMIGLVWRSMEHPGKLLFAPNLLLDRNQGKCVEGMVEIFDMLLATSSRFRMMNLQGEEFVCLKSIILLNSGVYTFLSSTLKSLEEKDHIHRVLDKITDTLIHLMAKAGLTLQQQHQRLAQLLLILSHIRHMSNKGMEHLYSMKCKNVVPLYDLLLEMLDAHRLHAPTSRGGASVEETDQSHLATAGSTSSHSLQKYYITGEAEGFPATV

Row | Compound | outcome | AC50
1 | CC(=O)OC(C)(C)C1CC=C(C)CC1 (stereo not given) | inactive | 
2 | CCCCCCCCOC(=O)c1ccc(O)cc1 |  | 32.8 µM (active)
3 | CCCCCCOc1ccc(O)cc1 |  | 13.6 µM (active)
4 | CC(C)(C)c1ccc(S)cc1 | inactive | 
5 | CC(C)(CO)CO | inactive | 
6 | CCCCCCCCCOS(=O)(=O)O | inactive | 
7 | CC(=O)C1C(=O)C=C(C)OC1=O (stereo not given) | inactive | 
8 | CCCCCCCCCCCCOCCOS(=O)(=O)O | inactive | 
9 | O=C1OC2(c3ccc(O)cc3Oc3cc(O)ccc32)c2ccccc21 | inactive | 
10 | COc1ccccc1O | inactive | 
11 | CCC(=O)OC(C)(C)C1CC=C(C)CC1 (stereo not given) | inactive | 
12 | CC(O)CN (stereo not given) | inactive | 
13 | CCOCC(C)O (stereo not given) | inactive | 
14 | CCCCCC(=O)O[C@]1(C(C)=O)CC[C@H]2[C@@H]3CCC4=CC(=O)CC[C@]4(C)[C@H]3CC[C@@]21C | inactive | 
15 | CCC(C)(C)C1CCC(=O)CC1 | inactive | 
16 | CC(=O)CC(=O)N(C)C | inactive | 
17 | Cc1cccc(O)c1 | inactive | 

These molecules were tested against Estrogen receptor (Homo sapiens) (UniProt P03372) (assay: OT_ER_ERaERa_0480: Odyssey Thera (OT) 8-hour HEK293T Protein-Complementation Assay for Estrogen Receptor-alpha/-alpha Homodimer (AID 2283351);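 further: rise in fluorescence from reassembled reporter fragments on ERα LBD homodimer in nucleus or whole cell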).
In short: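 HEK293T cells stably expressing a PCA pair of ER alpha LBD (residues 310-547) were dosed for 8 hours. The gain in fluorescence intensity, nuclear for agonists and whole-cell for antagonists, was measured by laser scanning cytometry against DMSO vehicle.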

Row | Compound | outcome | AC50
18 | CC(=O)OC(C)(C)C1CC=C(C)CC1 (stereo not given) | inactive | 
19 | CCCCCCCCOC(=O)c1ccc(O)cc1 |  | 20.9 µM (active)
20 | CCCCCCOc1ccc(O)cc1 |  | 18.3 µM (active)
21 | CC(C)(CO)CO | inactive | 
22 | CCCCCCCCCOS(=O)(=O)O | inactive | 
23 | CC(=O)C1C(=O)C=C(C)OC1=O (stereo not given) | inactive | 
24 | CCCCCCCCCCCCOCCOS(=O)(=O)O | inactive | 
25 | O=C1OC2(c3ccc(O)cc3Oc3cc(O)ccc32)c2ccccc21 | inactive | 
26 | COc1ccccc1O | inactive | 

What follows are molecules tested against Estrogen receptor (Homo sapiens) + Estrogen receptor beta (Homo sapiens) (UniProt P03372+Q92731) (assay: OT_ER_ERaERb_0480: Odyssey Thera (OT) 8-hour HEK293T Protein-Complementation Assay for Estrogen Receptor-alpha/-beta Heterodimer (AID 2283352)).
In short: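 HEK293T protein-fragment complementation assay of ER-alpha/ER-beta LBD heterodimerisation, read 8 h after dosing. Mean nuclear/cytoplasmic fluorescence intensity measured by laser scanning cytometry; gain of signal fitted relative to DMSO.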

Sequence of Estrogen receptor (Homo sapiens) + Estrogen receptor beta (Homo sapiens) (P03372 whole entry, looked up, the tested form may be a part): as above
Sequence of Estrogen receptor (Homo sapiens) + Estrogen receptor beta (Homo sapiens) (Q92731 whole entry, looked up, the tested form may be a part): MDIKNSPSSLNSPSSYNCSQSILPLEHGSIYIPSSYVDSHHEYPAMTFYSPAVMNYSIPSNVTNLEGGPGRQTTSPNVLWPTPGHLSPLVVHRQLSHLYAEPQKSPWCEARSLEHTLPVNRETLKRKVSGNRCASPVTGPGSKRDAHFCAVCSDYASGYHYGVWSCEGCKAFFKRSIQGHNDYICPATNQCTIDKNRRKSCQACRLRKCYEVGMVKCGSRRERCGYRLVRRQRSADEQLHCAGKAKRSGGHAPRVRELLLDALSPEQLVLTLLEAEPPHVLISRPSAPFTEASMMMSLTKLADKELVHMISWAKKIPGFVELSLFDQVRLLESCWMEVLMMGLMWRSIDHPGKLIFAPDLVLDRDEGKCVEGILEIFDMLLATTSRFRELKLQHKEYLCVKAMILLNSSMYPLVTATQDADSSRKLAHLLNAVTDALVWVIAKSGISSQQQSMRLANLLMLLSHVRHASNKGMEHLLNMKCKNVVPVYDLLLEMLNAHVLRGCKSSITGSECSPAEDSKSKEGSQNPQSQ

Row | Compound | AC50 | outcome
27 | CCCCCCCCOC(=O)c1ccc(O)cc1 | 10.1 µM (active) | 
28 | CCCCCCOc1ccc(O)cc1 | 12 µM (active) | 
29 | CC(C)(CO)CO |  | inactive
30 | CCCCCCCCCOS(=O)(=O)O |  | inactive
31 | CC(=O)C1C(=O)C=C(C)OC1=O (stereo not given) |  | inactive
32 | CCC(=O)OC(C)(C)C1CC=C(C)CC1 (stereo not given) |  | inactive
33 | CC(O)CN (stereo not given) |  | inactive
34 | CCOCC(C)O (stereo not given) |  | inactive
35 | CCCCCC(=O)O[C@]1(C(C)=O)CC[C@H]2[C@@H]3CCC4=CC(=O)CC[C@]4(C)[C@H]3CC[C@@]21C |  | inactive
36 | CC(=O)CC(=O)N(C)C |  | inactive
37 | Cc1cccc(O)c1 |  | inactive

These molecules were tested against Androgen Receptor/SRC-1 Co-activator, AR (gene 367) (UniProt P10275) (assay: OT_AR_ARSRC1_0960: Odyssey Thera (OT) 16-hour HEK293T Protein-Complementation Assay for Androgen Receptor/SRC-1 Co-activator (AID 2283353);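 further: actives raise the signal above DMSO so potency reflects increased AR and SRC-1 complex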).
In short: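 Endpoint is gain-of-signal N/C fluorescence ratio in the 488 nm channel versus DMSO, from at least 400 cells per image, measured 16 h post-dosing. Cells: HEK293T stably carrying split-Venus AR/SRC-1 complementation constructs.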

Sequence of Androgen Receptor/SRC-1 Co-activator, AR (gene 367) (P10275 whole entry, looked up): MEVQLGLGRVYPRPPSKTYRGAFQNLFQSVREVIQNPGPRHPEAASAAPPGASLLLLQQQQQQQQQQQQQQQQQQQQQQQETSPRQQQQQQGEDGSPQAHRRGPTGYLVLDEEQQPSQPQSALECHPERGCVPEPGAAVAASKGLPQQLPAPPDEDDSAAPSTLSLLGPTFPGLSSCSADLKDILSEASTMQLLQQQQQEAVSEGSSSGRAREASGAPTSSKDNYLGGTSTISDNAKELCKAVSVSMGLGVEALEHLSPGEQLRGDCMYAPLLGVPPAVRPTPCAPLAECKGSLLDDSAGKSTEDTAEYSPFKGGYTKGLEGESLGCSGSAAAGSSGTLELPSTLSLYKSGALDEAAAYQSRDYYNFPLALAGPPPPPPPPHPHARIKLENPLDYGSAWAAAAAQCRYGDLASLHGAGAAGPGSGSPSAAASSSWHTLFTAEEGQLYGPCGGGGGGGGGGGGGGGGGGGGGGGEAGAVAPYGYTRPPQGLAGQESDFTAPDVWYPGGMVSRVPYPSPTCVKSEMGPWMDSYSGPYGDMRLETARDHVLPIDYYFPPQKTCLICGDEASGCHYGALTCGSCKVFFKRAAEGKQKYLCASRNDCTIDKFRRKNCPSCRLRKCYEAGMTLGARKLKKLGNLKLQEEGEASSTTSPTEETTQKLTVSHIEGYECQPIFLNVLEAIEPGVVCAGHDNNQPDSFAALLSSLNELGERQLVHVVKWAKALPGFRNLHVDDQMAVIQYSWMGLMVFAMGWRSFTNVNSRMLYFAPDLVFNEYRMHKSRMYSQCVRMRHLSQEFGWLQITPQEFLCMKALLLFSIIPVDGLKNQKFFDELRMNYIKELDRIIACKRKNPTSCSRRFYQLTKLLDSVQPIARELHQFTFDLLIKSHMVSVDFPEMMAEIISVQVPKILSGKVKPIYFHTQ

Row | Compound | AC50 | outcome
38 | CCCCCCOc1ccc(O)cc1 | 75.1 µM (active) | 
39 | CC(C)(CO)CO |  | inactive
40 | CCC(C)(C)C1CCC(=O)CC1 |  | inactive
